Experimental data published in PubChem BioAssay AID686996 (Broad Institute, 2013).
Values joined by “and” are separate entries in the source; they are usually repeats but may differ in a detail not shown here. Identical values can stand only once. The whole screen tested about 350,000 compounds, of which about 1,900 (0.54%) were called active.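 Rule for the calls: active = mean inhibition across replicates at least about 35%, with every replicate also reaching that limit (limit read from the data); inconclusive = only one of the two criteria met; inactive = neither criterion met.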 Many of the other results were omitted from the sample, so actives are more common in it than they were. A structure can be active in one record and inactive in another.

target: Caspase-6 (Homo sapiens) (UniProt P55212); assay: inhibition of CASP6 peptide cleavage – biochemical, VEID-R110 fluorescence, single point, set 2, primary screen (AID 686996); conditions: purified caspase-6, Z-VEID-R110 cleavage fluorescence; at 12.5 µM; stronger effect = higher value;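 note: 0% = median of neutral control wells and 100% = no fluorescence left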
Sequence (P55212 24-179 limits assumed): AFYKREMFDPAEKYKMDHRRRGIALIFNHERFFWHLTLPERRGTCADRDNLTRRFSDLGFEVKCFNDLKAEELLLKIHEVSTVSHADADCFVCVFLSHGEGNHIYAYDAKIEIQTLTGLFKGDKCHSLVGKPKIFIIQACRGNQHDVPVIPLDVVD
Sequence (P55212 194-293 limits assumed): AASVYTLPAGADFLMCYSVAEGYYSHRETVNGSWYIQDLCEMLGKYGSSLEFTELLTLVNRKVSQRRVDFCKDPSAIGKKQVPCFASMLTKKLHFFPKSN

SMILES	inhibition
C[C@H](CO)N1C[C@H](C)[C@H](CN(C)CC2CCCC2)Oc2ncc(Br)cc2C1=O	0.088% (inactive)
N#C[C@H]1[C@@H](c2ccc(C3=CCCCC3)cc2)[C@@H](CO)N1C(=O)Cc1ccncc1	0.643% (inactive)
O=C(O)Cn1cnc2c(NCc3ccccc3)ncnc21	-2.69% (inactive)
C[C@@H]1CN([C@@H](C)CO)C(=O)c2cc(C#CC3CC3)cnc2O[C@@H]1CN(C)C(=O)Cc1ccccn1	0.481% (inactive)
CCNC(=O)C[C@@H]1CC[C@H]2[C@@H](COc3ccc(NC(=O)NC(C)C)cc3C(=O)N2C)O1	0.619% (inactive)
COc1ccccc1C#Cc1cnc2c(c1)C(=O)N([C@@H](C)CO)C[C@H](C)[C@@H](CN(C)C(=O)CC1CC1)O2	-4.85% (inactive)
O=C(C[C@H]1CC[C@@H]2[C@H](COC[C@@H](O)CN2C(=O)Nc2cccc(F)c2)O1)NCc1ccccc1F	0.624% (inactive)
COc1ccc(CN(C)C[C@@H]2Oc3ccc(NC(=O)Nc4ccc(F)cc4)cc3CC(=O)N([C@@H](C)CO)C[C@H]2C)cc1	3.48% (inactive)
O=C(NNC(=O)c1cc(S(=O)(=O)N2CCCCC2)ccc1Cl)c1ccccc1O	0.767% (inactive)
O=C(COC(=O)c1ccccc1O)NCc1ccco1	38.4% (active)
CCCNC(=O)[C@@H]1[C@@H](CO)[C@@H]2Cn3c(ccc(-c4ccccc4F)c3=O)[C@H]1N2CC1CC1	0.74% (inactive)
C#CCN1C(Cc2ccccc2)C(=O)O[C@H](C2CCCCC2)[C@@H]1/C=C/C1CC1 (some centres not stated)	-4.1% (inactive)
CCOc1ccc(CCNC(=O)Nc2ccccc2)cc1OCC	-1.26% (inactive)
Cc1noc(C)c1NC(=O)N(C)C[C@@H]1Oc2ccc(NS(C)(=O)=O)cc2C(=O)N([C@@H](C)CO)C[C@@H]1C	3.77% (inactive)
COC(=O)C[C@@H]1CC[C@@H]2[C@@H](COc3ccc(NC(=O)C4CCOCC4)cc3C(=O)N2C)O1	-2.32% (inactive)
O=C(O)c1cc(S(=O)(=O)Nc2ccc3cn[nH]c3c2)ccc1Br	43.4% (active)
Cc1ccc(S(=O)(=O)N2CCN(C(=O)COC(=O)c3c(C)cc(C)cc3C)CC2)c(C)c1	0.238% (inactive)
Cc1cc2nc3c(=O)[nH]c(=O)nc-3n(C[C@H](O)[C@H](O)[C@H](O)CO)c2cc1C	-54.4% (inactive)
O=S(=O)(c1ccccc1)N1[C@H](CO)[C@@H]2c3ccccc3NC[C@@H]21	-2.35% (inactive)
C[C@H](CO)N1C[C@H](C)[C@@H](CN(C)Cc2cccc(F)c2)Oc2cc(C#CC3CC3)ccc2S1(=O)=O	0.411% (inactive)
COc1ccc(C(=O)COC(=O)c2ccc([N+](=O)[O-])s2)cc1OC	0.899% (inactive)
Cc1nnc(SCC(=O)Nc2ccc(S(=O)(=O)Nc3ccc(Cl)nn3)cc2)s1	35.3% (active)
COc1ccc(S(=O)(=O)/N=C2\C=C(NS(=O)(=O)c3ccccc3)C(=O)c3ccccc32)cc1	55.8% (active)
CCN1CCN(C(=O)N[C@@H](C(=O)N[C@@H]2C(=O)N3C(C(=O)O)=C(CSc4nnnn4C)CS[C@H]23)c2ccc(O)cc2)C(=O)C1=O	0.383% (inactive)

SMILES	inhibition
COc1ccc2c3c(n(C)c2c1)[C@H](CO)N(CC1CCCCC1)CC31CCN(Cc2nccs2)CC1	-2.93% (inactive)
Cc1ccccc1NC(=O)CSC(=O)c1ccccc1	1.82% (inactive)
O=C(Nc1ccc2c(c1)OCO2)C1CC1(Cl)Cl (configuration not stated)	-1.32% (inactive)
C[C@H]1CCCCO[C@H](CN(C)C(=O)Nc2ccccc2)[C@@H](C)CN([C@@H](C)CO)C(=O)c2cc(NC(=O)c3ccncc3)ccc2O1	-0.544% (inactive)
CCC(C)CN1C(=O)CN(S(C)(=O)=O)CC1(C)C(=O)Nc1ccc2c(c1)OCCO2 (configuration not stated)	39.7% (active)
C[C@@H]1CN([C@H](C)CO)S(=O)(=O)c2ccc(C#C[C@@H](C)O)cc2O[C@H]1CN(C)C(=O)CC1CC1	0.478% (inactive)
C[C@@H]1CN([C@H](C)CO)C(=O)c2cc(-c3cccc(C(=O)N(C)C)c3)cnc2O[C@H]1CN(C)S(=O)(=O)c1ccc(F)cc1	1.95% (inactive)
COc1ccc(Cl)cc1NC(=O)CCS(=O)(=O)c1ccc(Br)cc1	87.9% (active)
C/C=C/c1ccc([C@H]2[C@@H](CO)N(C(C)=O)[C@H]2CNC(=O)c2ccncc2)cc1	-0.501% (inactive)
C[C@@H]1CCCCO[C@H](CN(C)S(=O)(=O)c2ccc(Cl)cc2)[C@H](C)CN([C@H](C)CO)C(=O)c2cc(NC(=O)NC3CCCCC3)ccc2O1	-2.73% (inactive)
Cc1ccc(S(=O)(=O)N2CCN(C(=O)COC(=O)CNC(=O)c3ccc(C(C)(C)C)cc3)CC2)c(C)c1	53.3% (active)
CCOC(=O)c1ccc(NC(=O)c2c(NCc3ccccc3)[nH]c(=O)[nH]c2=O)cc1	0.97% (inactive)
CCNc1ccc(C(=O)OCC(=O)N2c3ccccc3NC(=O)C2(C)C)cc1[N+](=O)[O-]	-5.89% (inactive)
C[C@H](CO)N1C[C@H](C)[C@H](CN(C)C(=O)Nc2cccc(Cl)c2Cl)OCc2ccccc2-c2ccccc2C1=O	0.728% (inactive)
CC(C)NC(=O)N(C)C[C@@H]1Oc2ccc(NS(=O)(=O)c3cn(C)cn3)cc2C(=O)N([C@@H](C)CO)C[C@@H]1C	0.64% (inactive)
C[C@@H]1CN([C@H](C)CO)C(=O)c2cc(-c3cccc(C#N)c3)cnc2O[C@H]1CN(C)C(=O)C1CCC1	-1.37% (inactive)
Cc1cc(/C=C2\SC(=O)N(C)C2=O)c(C)n1-c1cccc(C(=O)O)c1	39.2% (active)
O=S(=O)(c1ccccc1)N1CC[C@@H]2[C@@H](CO)Nc3ccc(-c4ccccc4F)cc3[C@@H]21	-0.847% (inactive)
CC(C)(C)S(=O)N1Cc2cc(C(=O)NCCCN3CCOCC3)nc(-c3cccc(-c4cc5ccccc5o4)c3)c2[C@H]1CCO (some centres not stated)	-2.64% (inactive)
CO[C@H]1CN(C)C(=O)c2cc(NC(=O)Nc3c(C)noc3C)ccc2OC[C@@H](C)N(CCC(F)(F)F)C[C@H]1C	-1.87% (inactive)
C[C@@H]1CN([C@@H](C)CO)C(=O)c2cc(NC(=O)Nc3cccc4ccccc34)ccc2O[C@@H]1CN(C)C(=O)NC1CCCCC1	0.662% (inactive)
COc1ccc(NS(=O)(=O)c2ccc(F)cc2F)cn1	1.04% (inactive)
O=S(=O)(N[C@H]1CC[C@@H](CCNS(=O)(=O)c2ccccc2Cl)O[C@@H]1CO)c1ccccc1	1.46% (inactive)
CCOC(=O)C1=C(C(=O)OCC)C2N(Cc3ccc(C#N)cc3)c3ccccc3[C@@]23C[C@@H](C(=O)OC)N(S(=O)(=O)c2ccc(F)cc2)C3=N1 (some centres not stated)	-0.093% (inactive)

SMILES	inhibition
N#Cc1c(N2CCCCC2)nc(N)c2c(N)nc(SCC(=O)O)cc12	43.3% (active)
COc1ccc2c3c([nH]c2c1)[C@@H](CO)N(S(C)(=O)=O)CC31CN(CC2CC2)C1	0.799% (inactive)
O=C(Nc1ccc2cn[nH]c2c1)c1ccc(S(=O)(=O)N2CCOCC2)cc1	0.612% (inactive)
Cc1ccccc1NC(=O)CN1C(=O)N/C(=C\c2cccn2-c2cccc(C(=O)O)c2)C1=O	63.2% (active)
CNS(=O)(=O)c1cccc(C(=O)OCC(=O)N2c3ccccc3NC(=O)C2(C)C)c1	35.9% (active)
CO/N=C(\C(=O)N[C@@H]1C(=O)N2C(C(=O)O)=C(COC(C)=O)CS[C@H]12)c1csc(N)n1 (stereo in doubt)	13.9% (inactive) and 5.09% (inactive) and 37.7% (active)
O=C(NC[C@@H]1N[C@@H](CO)[C@H]1c1ccc(-c2cccnc2)cc1)c1cccc(F)c1	0.599% (inactive)
C[C@@H](O)C#Cc1cnc2c(c1)C(=O)N([C@@H](C)CO)C[C@H](C)[C@@H](CN(C)CC1CCCCC1)O2	2.32% (inactive)
C[C@@H]1CCCCO[C@H](CN(C)S(=O)(=O)c2cccs2)[C@@H](C)CN([C@@H](C)CO)C(=O)c2cc(NC(=O)Nc3ccc4c(c3)OCO4)ccc2O1	0.247% (inactive)
N#CC1=C(N)Oc2[nH]c(=S)[nH]c(=O)c2C12C(=O)Nc1ccccc12 (configuration not stated)	45.4% (active)
O=C(Nc1ccc(F)cc1)N[C@@H]1CC[C@H](CC(=O)N2CCCCC2)O[C@H]1CO	1.55% (inactive)
O=C(C[C@@H]1C=C[C@H](NC(=O)C2CCOCC2)[C@H](CO)O1)NCc1ccncc1	-0.812% (inactive)
O=C(N[C@H]1CC[C@H](CCNS(=O)(=O)c2ccc(F)cc2)O[C@H]1CO)C1CCCC1	2.12% (inactive)
O=c1ccc2c(-c3ccccc3S(=O)(=O)O)c3ccc(O)c(O)c3oc-2c1O	87.7% (active)
COc1ccc(CN(C)C[C@H]2OCCCC[C@@H](C)Oc3ccc(NS(C)(=O)=O)cc3C(=O)N([C@@H](C)CO)C[C@H]2C)cc1	-2.66% (inactive)
CCCNC(=O)C[C@H]1C[C@@H]2c3cc(NS(=O)(=O)c4cccc(OC)c4)ccc3O[C@@H]2[C@@H](CO)O1	2.43% (inactive)
O=C(C[C@H]1CC[C@@H](NC(=O)c2ccncc2)[C@@H](CO)O1)Nc1ccccc1	1.11% (inactive)
O=C(NCC[C@H]1CC[C@H](NS(=O)(=O)c2cccc(F)c2)[C@H](CO)O1)C1CCCCC1	-1.12% (inactive)
O=C(C1CCCCC1)N1CC(=O)N2[C@H](CO)[C@@H](c3ccc(C#Cc4cccc(F)c4)cc3)[C@@H]2C1	-1.89% (inactive)
O=C(O)C(c1ccccc1)N1C(=O)/C(=C\c2ccc(-c3cccc(Cl)c3)o2)SC1=S (configuration not stated)	89.6% (active)
COc1ccccc1C#Cc1ccc([C@@H]2[C@@H](CO)N3CCCCN(S(C)(=O)=O)C[C@@H]23)cc1	-2.85% (inactive)
COCCNC(=O)Nc1ccc2nc(-c3ccco3)c(-c3ccco3)nc2c1	79.9% (active)
CC(=O)N1CC2(C1)[C@H](c1ccccc1)[C@@H](CO)N2C(=O)Cc1ccccc1	0.826% (inactive)
CCN1CCN(C(=O)C2CCN(S(=O)(=O)c3cc(Cl)ccc3Cl)CC2)CC1	-3.59% (inactive)
